{
  "source": "PubChem BioAssay (NCI)",
  "note": "Values joined by “and” are separate entries in the source; they are usually repeats but may differ in a detail not shown here. Identical values can stand only once. Compounds without any hit were thinned out: in the full panel of roughly 83,000, 20% have a hit.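 Negative percent growth values reflect cell death: -40 means 40% of the cells present at the start died, and -100 means all died.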 Active and inactive are the calls of the source. The calls were made as follows: active = growth percent below 10; inactive = the rest.",
  "data": [
    {"tested_on": "MDA-MB-468 breast", "experiment": "NCI-60 one-dose screen, 48 h (100 = growth as untreated, 0 = no growth, -100 = all killed)", "conditions": "10 µM unless noted", "values": [
      {"smiles": "Cc1ccc(C2CC(c3ccc(Nc4nc(NCCO)nc(Nc5ccc(Cl)cc5)n4)cc3)=NN2c2cc(Cl)cc(Cl)c2)cc1", "note": "(centres undefined)", "growth": "102% (inactive)"},
      {"smiles": "O=C1C(Cl)=C(Nc2ccc(S(=O)(=O)c3ccc(NC4=C(Cl)C(=O)c5ccccc5C4=O)cc3)cc2)C(=O)c2ccccc21", "growth": "-60.1% (active)"},
      {"smiles": "COc1ccc(C(O)c2cc3c(N)c(C(=O)Nc4cccc(Br)c4C)sc3nc2C)cc1", "note": "(centres undefined)", "growth": "7.52% (active)"},
      {"smiles": "NC(Cc1c[nH]c2ccccc12)C(=O)O", "note": "(centres undefined)", "growth": "110% (inactive) and 112% (inactive)"},
      {"smiles": "O=C1NC(=S)N[C@H]1CC(=O)n1cnc2ccccc21", "growth": "86.3% (inactive)"},
      {"smiles": "NC(=S)N/N=C/c1cn(-c2ccccc2)nc1-c1cc2ccccc2oc1=O", "growth": "43.3% (inactive)"},
      {"smiles": "Fc1ccc(-c2nc(-c3nc4ncccc4[nH]3)cc3c2[nH]c2ccccc23)cc1F", "growth": "49.5% (inactive)"},
      {"smiles": "CNCCCNc1ccnc2cc(Cl)ccc12", "growth": "-85% (active)"},
      {"smiles": "Cc1ccc2c(C(C[N+](=O)[O-])c3ccccc3)c(-c3ccccc3)[nH]c2c1", "note": "(centres undefined)", "growth": "-9.08% [9.5 µM] (active)"},
      {"smiles": "O=C1/C=C/[C@@H](O)[C@@H]2C[C@@H](O)C[C@H]2/C=C/CCC[C@@H](O)CCO1", "growth": "-17% (active)"},
      {"smiles": "COc1cc(-c2nc3cc(Cl)c(Cl)cc3[nH]2)ccc1OCC(=O)N=Nc1c(O)[nH]c2ccc([N+](=O)[O-])cc12", "growth": "4.59% (active)"},
      {"smiles": "COc1cc(/C=N/NC(=O)c2ccc(-n3cc(-c4ccccc4)nn3)cc2)cc(OC)c1OC", "growth": "31.6% (inactive)"},
      {"smiles": "N#Cc1c(-c2ccc(Cl)cc2)nc(NN=Cc2ccc[nH]2)nc1N1CCOCC1", "growth": "78.2% (inactive)"},
      {"smiles": "C#CCN(CCCOc1ccc(Cl)cc1Cl)CCCSC(=O)CCCCCN1/C(=C\\C=C2/CCCC(/C=C/C3=[N+](CCCCCC(=O)[O-])c4ccccc4C3(C)C)=C2Cl)C(C)(C)c2ccccc21", "growth": "12.8% (inactive)"},
      {"smiles": "O=c1ccc(-c2nc(N3CCOCC3)c3ccccc3n2)c[nH]1", "growth": "95.8% (inactive)"},
      {"smiles": "CCOC(=O)c1c(C)nc2ccccc2c1/C=C/c1ccc(F)cc1", "growth": "-2.47% (active)"},
      {"smiles": "COc1ccc(-c2ccc(-c3ccc(C(=N)N)nc3)s2)cc1Cl", "growth": "-51.8% (active)"},
      {"smiles": "Cc1[nH]nc2ccc3nc(-c4ccc5[nH]ncc5c4)c4c(c3c12)CCCC4", "growth": "-6.72% (active)"},
      {"smiles": "COc1cc2c(c(OC)c1OC)CCC(c1cccc(C(=O)Nc3ccc(Br)cc3)c1)O2", "note": "(centres undefined)", "growth": "38.2% (inactive)"},
      {"smiles": "COc1ccccc1S(=O)(=O)Nc1ccc2c3c(cc(-c4cnn(C)c4)nc13)C(=O)N2C", "growth": "23.1% (inactive)"},
      {"smiles": "O=C(N/N=C/c1ccccc1SSc1ccccc1/C=N/NC(=O)c1ccccc1)c1ccccc1", "growth": "51.9% (inactive)"},
      {"smiles": "COc1cc(/C=C2\\C(=O)N(CCOc3cc(O)c4c(=O)cc(-c5ccccc5)oc4c3)c3ccccc32)cc(OC)c1O", "growth": "89.6% (inactive)"},
      {"smiles": "CC1(C)OC2OC3C(CN)OC(c4ccccc4)OC3C2O1", "note": "(centres undefined)", "growth": "116% (inactive)"},
      {"smiles": "COc1ccc(-c2cc(-c3ccc(Nc4nc(Nc5ccccc5)nc(Nc5ccc(Cl)cc5)n4)cc3)nc(N)n2)cc1", "growth": "87.4% (inactive)"},
      {"smiles": "CCCCC(C=O)(C=C=C(C)C)CC", "note": "(centres undefined)", "growth": "108% (inactive)"},
      {"smiles": "C#CCNC1CCC(c2csc(C#C)n2)=C1C", "note": "(centres undefined)", "growth": "58.9% (inactive)"},
      {"smiles": "CCN(CC)CCCC(C)Nc1ccnc2cc(Cl)c(SCc3ccccc3)cc12", "note": "(centres undefined)", "growth": "-88.5% (active)"},
      {"smiles": "CCN(CC)CCCCCCCCNc1c2ccc(Cl)cc2nc2ccc(OC)cc12", "growth": "-93.2% (active)"},
      {"smiles": "CC(C)C(=O)Nc1ccc(-c2nc(-c3cccc(O)c3)c(-c3ccnc(Br)c3)[nH]2)cc1", "growth": "15.1% (inactive)"},
      {"smiles": "CN1CCN(Cc2ccc(NC(=O)c3cncc(C#Cc4cnccc4C#N)c3)cc2C(F)(F)F)CC1", "growth": "90.5% (inactive)"},
      {"smiles": "Oc1ccc(-c2nn(-c3ccccc3)cc2-c2nc3ccccc3s2)cc1", "growth": "90.1% (inactive)"},
      {"smiles": "CC(C)=CC[C@@H]1CC2(CC=C(C)C)C(=O)C(OC3(C(=O)c4ccccc4)C(=O)C4(CC=C(C)C)C[C@@H](CC=C(C)C)C(C)(C)C(CC=C(C)C)(C4=O)C3=O)(C(=O)c3ccccc3)C(=O)C(CC=C(C)C)(C2=O)C1(C)C", "note": "(some centres undefined)", "growth": "-6.87% (active)"},
      {"smiles": "CCCCCCCCCCCCCCCCNC(=O)Nc1ccc2ccccc2c1", "growth": "94.3% (inactive)"},
      {"smiles": "O=[N+]([O-])c1cccc([I+]c2ccccc2)c1", "growth": "20.2% (inactive)"},
      {"smiles": "O=C(O)C(c1ccccc1)N1C(=O)CSC1=S", "note": "(centres undefined)", "growth": "101% (inactive)"},
      {"smiles": "CC(C)Sc1nc(-c2ccc(Br)cc2)c(C#N)c(N2CCCCC2)n1", "growth": "93.9% (inactive)"},
      {"smiles": "O=C1CC(C(F)(F)F)Cc2nc3ccc(Br)cc3cc21", "note": "(centres undefined)", "growth": "94.8% (inactive)"},
      {"smiles": "Nc1c(C(=O)c2ccc(Cl)s2)sc2nc3c(cc12)CCCC3", "growth": "69.1% (inactive)"},
      {"smiles": "COc1ccccc1/C=N\\N=C(N/N=C/c1ccccc1OC)N/N=C/c1ccccc1OC", "growth": "58.3% (inactive) and 10.5% (inactive)"}
    ]}
  ]
}
